Results taken from PubChem BioAssay (NCI).
The panel holds about 79,000 compounds, 15% with a hit somewhere; the sample as a whole holds those more often. Cut-off read from the data, not from the text of the source: active = growth inhibition above about 70%; inactive = the rest.

How the values were obtained:
[1] = NCI Yeast Anticancer Drug Screen. Data for the rad50 strain (AID 155);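 note: 0% = growth of vehicle-only cultures of the same strain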; conditions: S. cerevisiae rad50 strain growth inhibition; at 50.0 µM; active compounds read high
Summary of the method: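 Yeast carrying a defined DNA repair defect were exposed to test compounds, and growth was compared with vehicle-treated controls to give percent inhibition.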

[2] = NCI Yeast Anticancer Drug Screen. Data for the mec2-1 strain (AID 157); conditions: S. cerevisiae mec2-1 strain, at 50.0 µM, active compounds read high
Summary of the method: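 Strain: mec2-1 (DNA repair/cell cycle alteration). Compound exposure, then growth measured; inhibition expressed relative to vehicle.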

[3] = NCI Yeast Anticancer Drug Screen. Data for the sgs1 mgt1 strain (AID 161);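 note: 0% = growth of cultures given vehicle only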; conditions: S. cerevisiae sgs1 mgt1 strain, at 50.0 µM, active compounds read high
Summary of the method: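 Read-out: growth inhibition vs vehicle controls. Cells: mutant yeast strain deficient in DNA damage repair.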

[4] = NCI Yeast Anticancer Drug Screen. Data for the cln2 rad14 strain (AID 165);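 note: 0% = growth equal to vehicle treated cultures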; conditions: S. cerevisiae cln2 rad14 strain, at 50.0 µM, active compounds read high
Summary of the method: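 Compounds are applied to the cln2 rad14 yeast strain, and growth is then compared with that of vehicle-treated cultures to give inhibition.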

[5] = NCI Yeast Anticancer Drug Screen. Data for the bub3 strain (AID 167); conditions: S. cerevisiae bub3 mutant strain, at 50.0 µM, active compounds read high
Summary of the method: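 Compounds were applied to a genetically altered yeast strain carrying a cell-cycle control defect. Growth inhibition was scored against vehicle-treated controls.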

[6] = NCI Yeast Anticancer Drug Screen. Data for the mlh1 rad18 strain (AID 175); conditions: S. cerevisiae mlh1 rad18 strain growth inhibition; at 50.0 µM; active compounds read high
Summary of the method: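 Read-out is yeast growth inhibition, calculated against vehicle-only controls. The compound was applied to a strain engineered with DNA damage repair alterations.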

Measured: growth inhibition

S=C1N=C(Cl)/C(=C\c2ccco2)N1
inactive: [1] -4.55% | [2] -18% | [3] 12.1% | [4] 4.2% | [5] 15.9% | [6] -20.6%

CCCCCCC1(/C=C/c2ccc(Cl)cc2Cl)OCCCO1
inactive: [1] 3.3% | [2] 9.1% | [3] -5.45% | [4] -2.75% | [5] 11.8% | [6] 3.65%

CON(C)S(=O)(=O)c1ccc(Cl)cc1
inactive: [1] 7.75% | [2] -9.5% | [3] -4.15% | [4] -18.9% | [5] -2.25% | [6] -6.2%

O=C1[C@H]2ON(c3ccccc3)C(c3ccc(Cl)cc3)[C@H]2C(=O)N1c1ccc(Cc2ccc(N3C(=O)[C@@H]4ON(c5ccccc5)C(c5ccc(Cl)cc5)[C@@H]4C3=O)cc2)cc1 (some centres undefined)
inactive: [1] 1.75% | [2] 8.6% | [3] 0.2% | [4] 26.4% | [5] 21.4% | [6] 7.6%

COc1ccc(Cl)c(C(=O)O)c1
inactive: [1] 19.1% | [2] 6.9% | [3] 4.1% | [4] 21.4% | [5] 6.85% | [6] 28.4%

c1ccc2c(c1)cc1ccc3cc4ccccc4c4nnc2c1c34
inactive: [1] -23.1% | [2] -7.3% | [3] -10.2% | [4] -16.8% | [5] -11.9% | [6] -14.6%

CCCCCCCC[N+](C)(C)C
inactive: [1] -48.8% | [2] -44.5% | [3] -26.6% | [4] 11.5% | [5] -28.7% | [6] -39.8%

CCOC(=O)C1OC1(C)CC (centres undefined)
inactive: [1] 4.1% | [2] 1% | [3] 10.3% | [4] -5.85% | [5] -5.25% | [6] -21.4%

COC(=O)C(C(=O)C(=O)Nc1ccc(Br)cc1)c1nc2ccc(Cl)cc2[nH]c1=O (centres undefined)
inactive: [1] -11% | [2] -5.1% | [3] 21.9% | [4] 7.05% | [5] -1.55% | [6] 2.8%

C=C(C)c1nn(-c2ccccc2)c2c1C(=O)CC(C)O2 (centres undefined)
inactive: [1] -12.2% | [2] -26.2% | [3] 1.8% | [4] 29.2% | [5] -7.45% | [6] 8.5%

c1ccc(Cc2cc(-c3cc(Cc4ccccc4)[nH]n3)n[nH]2)cc1
inactive: [1] 22.2% | [2] 11.2% | [3] 19.4% | [4] 19.2% | [5] 5.4% | [6] 20.9%

OCC1COc2ccc(Cl)cc2O1 (centres undefined) (tested in a mixture with another compound)
inactive: [1] -10.3% | [2] -7.3% | [3] 2.65% | [4] 16.8% | [5] 6.85% | [6] 4.8%

CC(C)(C)c1cc(/C=N/NC(=S)Nc2ccccc2)cc(C(C)(C)C)c1O
inactive: [1] 25.9% | [2] 8.35% | [3] 41% | [4] -26.3% | [5] -7.15% | [6] 41.5%

O=C(NC(=S)Nc1cccc(Cl)c1)c1ccccc1
inactive: [1] 15.9% | [2] 26.5% | [3] 33.3% | [4] -7.3% | [5] 46.2% | [6] 12.4%

O=C(CN1C(=O)c2ccccc2C1=O)OCC(=O)c1ccccc1
inactive: [1] 18.9% | [2] 12.4% | [3] 1.5% | [4] 0.4% | [5] 12.9% | [6] 4.4%

O=C(/C=C/CBr)NC(Cc1ccccc1)C(=O)O (centres undefined)
inactive: [1] -1.45% | [2] -8.6% | [3] -18.1% | [4] -4% | [5] 15.6% | [6] -4.2%

COC1C(C(=O)O)=CC=CC1OC(C)=O (centres undefined)
inactive: [1] 10.6% | [2] -5.45% | [3] -2.55% | [4] -44.1% | [5] 2.8% | [6] 13.6%

O=c1c2ccccc2n2nnc3ccc(NCCNCCO)c1c32
inactive: [1] -15.1% | [2] 2.8% | [3] -0.7% | [4] 23.3% | [5] -0.45% | [6] -1.3%

COc1ccc2nc3cc(Cl)ccc3c(NCCC3CCCN4CCCCC34)c2c1 (centres undefined)
inactive: [1] 33% | [2] 26.4% | [3] 14.6% | [4] 21.6% | [5] 12.4% | [6] 33%
